The source of these data is PubChem BioAssay (NCATS).

Structures are written as SMILES. Inconclusive results are not listed. The source made the active and inactive calls. Calls come from the whole dose curve; as a rule, active = well fitted cell-killing curve with a large enough effect; inconclusive = small, poorly fitted or top-dose-only effect, or effect the other way; inactive = no such curve, though single readings can be large or run the other way. Non-standard residues stand in square brackets, D forms with d. Residues, ends and D or L forms follow the SMILES beside them. *: point of attachment. Nva = CCC[C@H](N)C(=O)O; Cbz = O=C(OCc1ccccc1)*
Potency is the fitted concentration of half-maximal effect.

The assay can be described thus: Quantitative High-Throughput drug screen in 47 multiple myeloma cell lines against the NCATS MIPE library collection: Karpas417_ECACC cell viability assay (AID 1918961). Conditions: Karpas417 myeloma viability, CellTiter-Glo ATP luminescence, 48 h; viability (% of DMSO): at 45.8 µM (top of the series). The source says: PI: Beverly A. Mock Ph.D.
Laboratory of Cancer Biology and Genetics,
Center for Cancer Research, National Cancer Institute,
National Institute of Health, Bethesda, Maryland
Drug resistance and disease progression are common in multiple myeloma (MM) patients, underscoring the need for new therapeutic combinations. […] We hypothesized that effective combinations would reduce MYC expression and enhance p16 activity. […] These preclinical data identify potentially useful drug combinations for evaluation in drug-resistant MM and reveal potential mechanisms of combined drug sensitivity.
Described herein is the primary MIPE qHTS used to cherrypick compounds. Validated compounds were then further tested for potential synergistic activiy.
[1] Peat TJ, Gaikwad SM, Dubois W, Gyabaah-Kessie N, Zhang S, Gorjifard S, Phyo Z, Andres M, Hughitt VK, Simpson RM, Miller MA, Girvin AT, Taylor A, Williams D, D'Antonio N, Zhang Y, Rajagopalan A, Flietner E, Wilson K, Zhang X, Shinn P, Klumpp-Thomas C, McKnight C, Itkin Z, Chen L, Kazandijian D, Zhang J, Michalowski AM, Simmons JK, Keats J, Thomas CJ, Mock BA. Drug combinations identified by high-throughput screening promote cell cycle transition and upregulate Smad pathways in myeloma. Cancer Lett. 2023 Aug 1;568:216284. doi: 10.1016/j.canlet.2023.216284. Epub 2023 Jun 24. PMID: 37356470; PMCID: PMC10408729.
SEQUENCE No. (e.g., 1, 2, 3, etc.); […] (e.g., Cells, Incubation, Reagent, etc.); VALUE and DESCRIPTION.
1; Cells; 5 uL; white, solid bottom 1536-well Greiner assay plate.
2; Compounds; 23 nL; Kalypsis pin tool (Wako USA) equipped with a 1536-well pin head to transfer to the assay plates.
3; Incubation; 48 hours; 37C incubation.
4; Reagent;5uL; CellTiter Glo (Promega).
5; Detector; 425V; Luminescence; Viewlux PerkinElmer.
NOTES (numbers refer to Sequence numbers above)
1. The cell-based screening methods employed in this study were like those previously published. Briefly, the corresponding myeloma cell lines were screened in 1,536-well plates with 500 cells, 5-uL per well for inhibition of cell viability (assessed by measuring ATP levels with CellTiterGlo).
2. NCATS MIPE 4.0 library of approved and investigational drugs were added using the Kalypsis pin tool. Wells treated with DMSO only for 100% viability and media only wells for 0% viability were used as controls.
3. The assay plates were covered and incubated for 48 hours in a 37C, 5% CO2 incubator with controlled humidity.
4. After 48 hours, CellTilter-GloTM luminescent substrate mix (Promega) reagent was added to the assay plate and plates we incubated for 5 min at room temperature.
5. Signal was measured as median relative luminescence units on a ViewLux (PerkinElmer) multiplate reader.
[1] Heske CM, Davis MI, Baumgart JT, Wilson K, Gormally MV, Chen L, Zhang X, Ceribelli M, Duveau DY, Guha R, Ferrer M, Arnaldez FI, Ji J, Tran HL, Zhang Y, Mendoza A, Helman LJ, Thomas CJ. Matrix Screen Identifies Synergistic Combination of PARP Inhibitors and Nicotinamide Phosphoribosyltransferase (NAMPT) Inhibitors in Ewing Sarcoma. Clin Cancer Res. 2017 Dec 1;23(23):7301-7311. doi: 10.1158/1078-0432.CCR-17-1121. Epub 2017 Sep 12. PMID: 28899971; PMCID: PMC6636827.
On to `Cc1cnc(Nc2ccc(N3CCN(C)CC3)cc2)nc1Nc1cccc(S(=O)(=O)NC(C)(C)C)c1`, for which the Potency is 372 nM (active). On the same count and under the same terms, for `C#CCC(Cc1cnc2nc(N)nc(N)c2n1)c1ccc(C(=O)N[C@@H](CCC(=O)O)C(=O)O)cc1` (stereo not given in full) the value was “inactive”; for `CCS(=O)(=O)Nc1ccc2[nH]c(O)c(C(=Nc3ccc(CN4CCCCC4)cc3)c3ccccc3)c2c1`, 105 nM (active). On to `O=C(C[C@@H]1CC=CCCC(=O)O[C@H](c2ccccc2)CNC1=O)NCc1ccc(Cl)cc1`, for which the viability (% of DMSO) is 118% (active). For the molecule `COc1cccc2c1C(=O)c1c(O)c3c(c(O)c1C2=O)C[C@@](O)(C(=O)CO)C[C@H]3O[C@H]1C[C@H](N)[C@H](O)[C@H](C)O1`, the Potency was 1320 nM (active). With `CN[C@H]1[C@@H](O)[C@@H]2O[C@@H]3O[C@H](C)CC(=O)[C@]3(O)O[C@@H]2[C@@H](NC)[C@H]1O`, the Potency is 469 nM (active). Regarding `Cc1cnc(NC(=O)Nc2cc(Br)c(C)cc2OC[C@@H]2CNCCO2)cn1`, the viability (% of DMSO) was 73.4% (active). `O=c1[nH]c(=O)n([C@H]2C[C@@H](O)[C@@H](CO)O2)cc1C=CBr`: the viability (% of DMSO) was 90.1% (active). For the molecule `COc1cc(C(=O)NC2CCN(C)CC2)ccc1Nc1ncc2c(n1)N(C1CCCC1)CCC(=O)N2C(C)C`, the Potency is 13200 nM (active). Same read-out and setting: the value for `CC(O)(C#Cc1ccc2c(c1)N(c1nc(N)ncc1Cl)CC2)c1nccs1` (stereo not given) was 4690 nM (active); that for `COc1cc(O)c2c(c1)C1OC1C[C@H](O)[C@H](O)C(=O)C=CC[C@H](C)OC2=O` (stereo not given in full) was 469 nM (active). The same measure, in the same setting: the value for `Cc1ccc2nc(NCCN)c3ncc(C)n3c2c1` was 8330 nM (active); that for `CCc1cnn2c(NCc3ccc[n+]([O-])c3)cc(N3CCCC[C@@H]3CCO)nc12` was 20.9 nM (active).

For the molecule `CCOc1cc2c(c(F)c1OCC)C(=N)N(CC(=O)c1cc(N3CCOCC3)c(OC)c(C(C)(C)C)c1)C2`, the Potency result is “inactive”. As to `O=C(O)c1ccc(Nc2ncc3c(n2)-c2ccc(Cl)cc2C(c2c(F)cccc2F)=NC3)cc1`, the Potency result is “inactive”. `Nc1nc(N)c2nc(-c3cccc(O)c3)c(-c3cccc(O)c3)nc2n1`: the Potency is 1320 nM (active). `C=C[C@@H]1CN2CCC1C[C@H]2[C@H](O)c1ccnc2ccc(OC)cc12` (stereo not given in full): the Potency result was “inactive”. With `C#C[C@]1(O)CC[C@@H]2[C@@H]3CCc4cc(O)ccc4[C@H]3CC[C@@]21C`, the Potency is 8330 nM (active). For the molecule `COc1cc(OC)c(C=CS(=O)(=O)Cc2ccc(OC)c(NCC(=O)O)c2)c(OC)c1`, the Potency is 1180 nM (active).

Turning to `C[C@@H](NCc1cc2ccccc2[nH]1)c1cccc2ccccc12`, the Potency entry was “inactive”.

In the case of `Nc1ccc(C(=O)Nc2cccc(-c3nc(N4CCOCC4)c4oc5ncccc5c4n3)c2)cn1`, the Potency is 526 nM (active). For `O=C(C=Cc1ccc(CN(CCO)CCc2c[nH]c3ccccc23)cc1)NO`, the Potency is 105 nM (active).

For the molecule `CC(C=CC1=C(C)CCCC1(C)C)=CC=CC(C)=CC(=O)Nc1ccc(O)cc1`, the Potency is 4290 nM (active). `Cc1cc(O)c2c(c1)C(=O)c1cccc(O)c1C2=O`: the viability (% of DMSO) is 136% (active).

On to `COc1cccc2c1C(=O)c1c(O)c3c(c(O)c1C2=O)C[C@@](O)(C(=O)CO)C[C@@H]3O[C@H]1C[C@H](N)[C@H](OC2CCCCO2)[C@H](C)O1` (stereo not given in full), for which the Potency entry is “inactive”. For `CNC(=O)c1cccc(-c2ccc3c(N4CCOC[C@H]4C)nc(N4CCOC[C@H]4C)nc3n2)c1`, the Potency is 52.6 nM (active).

As to `CCC[C@@H](C=O)NC(=O)[C@H](CC(C)C)NC(=O)[C@H](CC(C)C)NC(=O)OCc1ccccc1` (Cbz-Leu-Leu-[Nva]-aldehyde), the Potency was 296 nM (active). With `C=CC(=O)N1CCc2ccc(-n3c(=O)ccc4cnc5ccc(-c6cnn(C)c6)cc5c43)cc21`, the Potency was 935 nM (active). Take `CO[C@@H]1[C@@H](O)[C@H](O)[C@@H](n2c3c(Cl)cccc3c3c4c(c5c6cccc(Cl)c6[nH]c5c32)C(=O)NC4=O)O[C@@H]1CO`: the Potency is 1320 nM (active). For the molecule `CCN(C(=O)c1c(O)c2c(Cl)cccc2n(C)c1=O)c1ccccc1`, the viability (% of DMSO) is 104% (active). As to `Nc1ncn([C@@H]2O[C@H](CO)[C@@H](O)[C@@H]2O)c(=O)n1`, the Potency is 9350 nM (active).

`Cn1cc(C2=C(c3c4n(c5ccccc35)CCC(CN)C4)C(=O)NC2=O)c2ccccc21` (stereo not given): the Potency was 9350 nM (active). Still for that read-out and setting: for `O=C1CSC(=O)N1C(CCc1ccncc1)COc1ccc(-c2cccc([N+](=O)[O-])c2)cc1` (stereo not given) the value was 46.9 nM (active); for `COc1ccc2c(c1OC)C(=O)OC2[C@H]1c2c(cc3c(c2OC)OCO3)CCN1C` (stereo not given in full), 2090 nM (active). `COc1ccc(C(C)=O)c(O)c1`: the Potency is 418 nM (active).

Turning to `COC(=O)C=CC(=O)OC`, the Potency was 4180 nM (active). `O=C(O)CCCCCC(=O)NN=C1CCCC1`: the viability (% of DMSO) was 136% (active).

As to `CNC(=O)c1ccc(Nc2cc(Nc3ccccc3S(=O)(=O)C(C)C)c3cc[nH]c3n2)nc1`, the Potency was 118 nM (active). With `Cn1cc(C=CC(=O)c2cccc(F)c2)cc1C=CC(=O)NO`, the Potency was 13200 nM (active). `CNC(=O)Nc1ccc(-c2nc(N3CC4CCC(C3)O4)c3cnn(C4CCC5(CC4)OCCO5)c3n2)cc1`: the Potency was 6.6 nM (active).
